Experimental data reported in PubChem BioAssay (EPA / NIEHS).
Where “and” joins values, the source holds several entries; their conditions need not be identical. Equal values may be shown once. Records with an inconclusive call do not appear. Calls of active or inactive are those of the source. How the source made its calls, unless noted: active means hit-call score of the fitted dose curve at least 0.9, where 1 is the maximum; inactive means score below 0.9.

How the values were obtained:
THRB (gene 7068) = THRB (gene 7068) (UniProt P10828); test: TOX21_TRB_COA_Antagonist_Followup_ratio: Tox21 Thyroid Hormone Receptor beta Antagonism through Coactivator Recruitment Follow-Up Assay, Ratio (AID 2283967; active means hit-call score of the fitted dose curve at least 0.9, where 1 is the maximum)
Method in brief: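 Test compound was incubated with 5.0 nM GST-TRβ LBD in 0.10% BSA. Then 200 nM fluorescein-SRC-2 peptide and 2 nM terbium anti-GST antibody were added. TR-FRET (520:495 nm) was measured and normalized to DMSO and T3 controls.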

[1] = target: Retinoic acid receptor RXR-alpha (Homo sapiens) (UniProt P19793); test: TOX21_TR_RXR_BLA_Antagonist_Followup_ratio: Tox21 Thyroid Hormone Receptor beta Retinoid X Receptor alpha (RXRa) Antagonism Beta-lactamase (BLA) Follow-Up Assay, Ratio (AID 2283972; active means hit-call score of the fitted dose curve at least 0.9, where 1 is the maximum)
Method in brief: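 After 5 h attachment at 37C, HEK293T RXRa-bla cells (2,500/well, 2% charcoal-stripped FBS, no phenol red) received compounds at 11 concentrations in triplicate for 16 h. Beta-lactamase read as 460:530 nm ratio after 2 h RT substrate loading.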

[2] = TOX21_TR_RXR_BLA_Antagonist_Followup_viability: Viability Assessment in the Tox21 Thyroid Hormone Receptor beta Retinoid X Receptor alpha (RXRa) Antagonism Beta-lactamase (BLA) Follow-Up Assay (AID 2283979; active means hit-call score of the fitted dose curve at least 0.9, where 1 is the maximum)
Method in brief: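 Follow-up compounds (11 concentrations, triplicate) were incubated 16 h at 37C/5% CO2 with HEK293T RXRa-bla cells seeded at 2,500/well in charcoal-stripped-serum medium. ATP content by CellTiter-Glo luminescence gave viability; curves fitted in both directions against DMSO.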

[3] = target: Nucleoli Translocation, AR (gene 367) (UniProt P10275); test: UPITT_HCI_U2OS_AR_TIF2_Nucleoli_Antagonist: University of Pittsburgh U2OS Androgen Receptor-Transcriptional Intermediary Factor 2 (AR-TIF2) Antagonism High Content Imaging Assay for Nucleoli Translocation (AID 2283997; active means hit-call score of the fitted dose curve at least 0.9, where 1 is the maximum)
Method in brief: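 Measured quantity was AR-RFP fluorescence localized to nucleoli in engineered U2OS cells also bearing TIF2-GFP, acquired on automated high-content imagers. Primary testing used 20 uM compound; actives were confirmed in triplicate wells.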

[4] = CCTE_Simmons_MITO_max_resp_rate: CCTE's HepG2 Seahorse XF Respirometric Screening Assay at Maximal Respiratory State [uncoupled], Simmons Lab (AID 2284002); conditions: actives raise or lower the signal
Method in brief: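 Maximal (FCCP-uncoupled) respiration rate in HepG2, from Seahorse kinetic OCR over 72 min at 6 min cycles. Compounds at 125 nM–100 uM final, 7 points, three biological replicates; both directions fit relative to DMSO.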

[5] = CCTE_Simmons_MITO_inhib_resp_rate: CCTE's HepG2 Seahorse XF Respirometric Screening Assay at Inhibited Respiratory State [full ETC block], Simmons Lab (AID 2284006); conditions: actives raise or lower the signal
Method in brief: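 HepG2 oxygen consumption was measured by Seahorse XF after compound, FCCP, then rotenone/antimycin A injections. Seven concentrations from 125 nM to 100 uM (final) were tested, with 6-min kinetic reads over 72 minutes. Inhibited-state OCR was fitted bidirectionally against DMSO.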

[6] = target: Ratio of Nucleoli Translocation and Cytoplasm, AR (gene 367) (UniProt P10275); test: UPITT_HCI_U2OS_AR_TIF2_Nucleoli_Cytoplasm_Ratio_Agonist: University of Pittsburgh U2OS Androgen Receptor-Transcriptional Intermediary Factor 2 (AR-TIF2) Agonism High Content Imaging Assay for Ratio of Nucleoli Translocation and Cytoplasm (AID 2284000; active means hit-call score of the fitted dose curve at least 0.9, where 1 is the maximum;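 further: hits raise the red nucleolar to cytoplasm ratio above vehicle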)
Method in brief: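 Read-out first: nucleolar-to-cytoplasm ratio of red (AR-RFP) signal, quantified by high-content imaging in U2OS cells co-expressing TIF2-GFP. Activity is scored as signal increase over DMSO. Single-point screening used 20 uM final (0.2% DMSO).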

DIO1 (gene 1733) = test: CCTE_GLTED_hDIO1: CCTE's human Deiodinase 1 (DIO1) Inhibition Assay, Great Lakes Toxicology and Ecology Division (GLTED) Lab (AID 2283987; active means hit-call score of the fitted dose curve at least 0.9, where 1 is the maximum;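 further: isolated human DIO1 enzyme in a cell-free setup rather than cells; enzyme activity read as free iodide liberated from substrate via Sandell-Kolthoff colorimetry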)
Method in brief: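 Inhibition read as reduced iodide release: after 3 h of human DIO1 with chemical, free iodide is quantified colorimetrically (Sandell-Kolthoff cerium/arsenic reaction). Triplicate plates, DMSO baseline.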

[7] = CCTE_Harrill_HTTr_Viability_DMEM_6hr: (Pilot) CCTE's 6-hour Cell Viability Assessment for the High-Throughput Transcriptomics (HTTr) Platform, in MCF-7 cells cultured in DMEM + 10% fetal bovine serum, Harrill Lab (AID 2283973)
Method in brief: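 MCF-7 cells in DMEM + 10% FBS, eight-point dilution series, 6 h exposure. Membrane integrity by propidium iodide exclusion with high-content imaging; bidirectional fit versus DMSO.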

[8] = CCTE_Harrill_HTTr_Viability_DMEM_12hr: (Pilot) CCTE's 12-hour Cell Viability Assessment for the High-Throughput Transcriptomics (HTTr) Platform, in MCF-7 cells cultured in DMEM + 10% fetal bovine serum, Harrill Lab (AID 2283974)
Method in brief: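 MCF-7 cells in DMEM + 10% FBS exposed 12 h to an eight-point dilution series; membrane integrity scored by propidium iodide exclusion with high-content imaging, bidirectional fitting versus DMSO.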

[9] = CCTE_Harrill_HTTr_Viability_DMEM_24hr: (Pilot) CCTE's 24-hour Cell Viability Assessment for the High-Throughput Transcriptomics (HTTr) Platform, in MCF-7 cells cultured in DMEM + 10% fetal bovine serum, Harrill Lab (AID 2283975)
Method in brief: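 MCF-7 cells in DMEM with 10% FBS exposed for 24 hours to an eight-point dilution series. Membrane integrity by propidium iodide exclusion with high content imaging; bidirectional fit against DMSO.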

[10] = CCTE_Harrill_HTTr_Viability_PRF_DMEM_6hr: (Pilot) CCTE's 6-hour Cell Viability Assessment for the High-Throughput Transcriptomics (HTTr) Platform, in MCF-7 cells cultured phenol red-free DMEM + 10% charcoal-stripped fetal bovine serum, Harrill Lab (AID 2283976)
Method in brief: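 MCF-7 cells in phenol red-free DMEM with 10% charcoal-stripped FBS exposed 6 hours to an eight-point dilution series. Propidium iodide exclusion imaged; curves fitted bidirectionally against DMSO.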

[11] = CCTE_Harrill_HTTr_Viability_PRF_DMEM_12hr: (Pilot) CCTE's 12-hour Cell Viability Assessment for the High-Throughput Transcriptomics (HTTr) Platform, in MCF-7 cells cultured in phenol red-free DMEM + 10% charcoal-stripped fetal bovine serum, Harrill Lab (AID 2283977)
Method in brief: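 MCF-7 cells in phenol red-free DMEM with 10% charcoal-stripped FBS exposed 12 hours to an eight-point dilution series. Viability assessed by high-content imaging of propidium iodide exclusion; bidirectional fit versus DMSO.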

[12] = CCTE_Harrill_HTTr_Viability_PRF_DMEM_24hr: (Pilot) CCTE's 24-hour Cell Viability Assessment for the High-Throughput Transcriptomics (HTTr) Platform, in MCF-7 cells cultured in phenol red-free DMEM + 10% charcoal-stripped fetal bovine serum, Harrill Lab (AID 2283980)
Method in brief: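 MCF-7 cells in phenol red-free DMEM with 10% charcoal-stripped FBS, eight-point dilution series, 24 h exposure. Membrane integrity by propidium iodide exclusion with high content imaging; bidirectional fit vs DMSO.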

[13] = CCTE_Harrill_HTTr_Apoptosis_DMEM_6hr: (Pilot) CCTE's 6-hour Apoptosis Assessment for the High-Throughput Transcriptomics (HTTr) Platform, in MCF-7 cells cultured in DMEM + 10% fetal bovine serum, Harrill Lab (AID 2283981)
Method in brief: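 Caspase-3/7 activation read by high content imaging with CellEvent Caspase 3/7 Green in MCF-7 cells (DMEM + 10% FBS), 6 h after dosing; eight-point dilution series. Bidirectional fitting relative to DMSO baseline.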

[14] = CCTE_Harrill_HTTr_Apoptosis_DMEM_12hr: (Pilot) CCTE's 12-hour Apoptosis Assessment for the High-Throughput Transcriptomics (HTTr) Platform, in MCF-7 cells cultured in DMEM + 10% fetal bovine serum, Harrill Lab (AID 2283982)
Method in brief: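 MCF-7 cells in DMEM + 10% FBS, exposed 12 h to an eight-point dilution series; caspase-3/7 activation imaged with CellEvent Green. Bidirectional fit versus DMSO.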

[15] = CCTE_Harrill_HTTr_Apoptosis_DMEM_24hr: (Pilot) CCTE's 24-hour Apoptosis Assessment for the High-Throughput Transcriptomics (HTTr) Platform, in MCF-7 cells cultured in DMEM + 10% fetal bovine serum, Harrill Lab (AID 2283983)
Method in brief: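 MCF-7 cells in DMEM + 10% FBS, eight-point dilution series, 24 h exposure. Caspase-3/7 activation imaged by high-content imaging with CellEvent Caspase 3/7 Green. Bidirectional curve fitting against DMSO baseline.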

[16] = CCTE_Harrill_HTTr_Apoptosis_PRF_DMEM_6hr: (Pilot) CCTE's 6-hour Apoptosis Assessment for the High-Throughput Transcriptomics (HTTr) Platform, in MCF-7 cells cultured phenol red-free DMEM + 10% charcoal-stripped fetal bovine serum, Harrill Lab (AID 2283984)
Method in brief: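 MCF-7 cells in phenol red-free DMEM + 10% charcoal-stripped FBS, eight-point dilution series, 6 h exposure. Caspase-3/7 activation imaged by high-content imaging with CellEvent Caspase 3/7 Green; bidirectional fit versus DMSO baseline.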

[17] = CCTE_Harrill_HTTr_Apoptosis_PRF_DMEM_12hr: (Pilot) CCTE's 12-hour Apoptosis Assessment for the High-Throughput Transcriptomics (HTTr) Platform, in MCF-7 cells cultured in phenol red-free DMEM + 10% charcoal-stripped fetal bovine serum, Harrill Lab (AID 2283985)
Method in brief: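 MCF-7 cells in phenol red-free DMEM with 10% charcoal-stripped FBS, eight-point dilution series, 12 h exposure. Caspase-3/7 activation imaged by high content imaging with CellEvent Green reagent; bidirectional fit vs DMSO.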

[18] = CCTE_Harrill_HTTr_Apoptosis_PRF_DMEM_24hr: (Pilot) CCTE's 24-hour Apoptosis Assessment for the High-Throughput Transcriptomics (HTTr) Platform, in MCF-7 cells cultured in phenol red-free DMEM + 10% charcoal-stripped fetal bovine serum, Harrill Lab (AID 2283986)
Method in brief: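 MCF-7 cells in phenol red-free DMEM with 10% charcoal-stripped FBS, exposed 24 h across an eight-point dilution series. Caspase-3/7 activation imaged with CellEvent Green by high content imaging; bidirectional fitting against DMSO.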

Measured: AC50

Sequence of Retinoic acid receptor RXR-alpha (Homo sapiens) (P19793 whole entry, looked up): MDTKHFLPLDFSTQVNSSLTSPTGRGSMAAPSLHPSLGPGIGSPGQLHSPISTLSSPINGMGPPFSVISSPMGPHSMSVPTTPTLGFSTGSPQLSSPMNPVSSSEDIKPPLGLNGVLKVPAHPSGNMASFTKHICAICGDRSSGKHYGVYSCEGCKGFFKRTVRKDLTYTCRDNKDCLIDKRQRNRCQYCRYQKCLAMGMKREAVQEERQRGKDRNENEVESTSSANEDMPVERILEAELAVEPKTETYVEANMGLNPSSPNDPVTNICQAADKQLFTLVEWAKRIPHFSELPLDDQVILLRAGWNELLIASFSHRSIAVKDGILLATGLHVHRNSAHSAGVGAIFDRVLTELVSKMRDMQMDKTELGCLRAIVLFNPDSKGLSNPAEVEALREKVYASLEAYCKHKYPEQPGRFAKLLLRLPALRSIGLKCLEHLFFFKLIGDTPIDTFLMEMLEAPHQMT
Sequence of Ratio of Nucleoli Translocation and Cytoplasm, AR (gene 367) (P10275 whole entry, looked up): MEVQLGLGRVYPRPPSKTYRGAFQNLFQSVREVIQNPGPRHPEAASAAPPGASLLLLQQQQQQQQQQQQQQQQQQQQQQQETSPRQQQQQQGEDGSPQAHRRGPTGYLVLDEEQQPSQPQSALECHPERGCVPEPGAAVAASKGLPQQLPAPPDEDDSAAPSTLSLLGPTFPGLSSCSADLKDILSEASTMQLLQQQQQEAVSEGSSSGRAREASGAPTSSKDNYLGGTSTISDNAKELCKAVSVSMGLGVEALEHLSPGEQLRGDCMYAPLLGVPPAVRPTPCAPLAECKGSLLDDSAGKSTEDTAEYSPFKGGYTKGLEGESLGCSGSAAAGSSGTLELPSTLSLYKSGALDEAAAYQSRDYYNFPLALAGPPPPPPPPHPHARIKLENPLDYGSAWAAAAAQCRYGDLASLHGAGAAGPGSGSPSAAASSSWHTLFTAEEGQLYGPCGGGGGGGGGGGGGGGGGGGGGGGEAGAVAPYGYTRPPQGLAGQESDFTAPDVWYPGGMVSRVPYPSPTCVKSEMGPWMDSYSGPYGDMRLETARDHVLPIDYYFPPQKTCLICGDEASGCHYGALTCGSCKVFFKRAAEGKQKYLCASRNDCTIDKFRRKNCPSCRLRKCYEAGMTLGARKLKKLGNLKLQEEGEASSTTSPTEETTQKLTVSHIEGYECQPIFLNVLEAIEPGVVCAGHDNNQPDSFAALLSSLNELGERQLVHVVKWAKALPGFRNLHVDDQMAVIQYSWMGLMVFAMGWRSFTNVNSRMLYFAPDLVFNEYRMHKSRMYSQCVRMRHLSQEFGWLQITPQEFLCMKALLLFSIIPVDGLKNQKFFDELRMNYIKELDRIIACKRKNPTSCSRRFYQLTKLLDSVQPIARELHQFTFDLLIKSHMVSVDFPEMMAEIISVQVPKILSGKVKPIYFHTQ
Sequence of Nucleoli Translocation, AR (gene 367) (P10275 whole entry, looked up): as above
Sequence of THRB (gene 7068) (P10828 whole entry, looked up, the tested form may be a part): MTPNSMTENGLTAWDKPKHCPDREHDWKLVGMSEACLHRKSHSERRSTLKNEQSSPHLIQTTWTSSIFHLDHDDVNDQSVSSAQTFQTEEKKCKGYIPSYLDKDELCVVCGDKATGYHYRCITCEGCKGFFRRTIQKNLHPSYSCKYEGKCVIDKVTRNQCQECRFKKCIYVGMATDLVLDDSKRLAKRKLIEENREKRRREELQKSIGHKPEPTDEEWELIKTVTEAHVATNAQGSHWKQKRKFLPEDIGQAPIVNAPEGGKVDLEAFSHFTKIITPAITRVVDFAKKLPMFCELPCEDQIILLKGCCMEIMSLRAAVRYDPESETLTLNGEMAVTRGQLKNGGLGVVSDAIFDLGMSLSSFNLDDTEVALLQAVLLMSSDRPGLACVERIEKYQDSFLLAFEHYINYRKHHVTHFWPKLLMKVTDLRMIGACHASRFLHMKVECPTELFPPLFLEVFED

CO/C=C(/C(=O)OC)c1ccccc1Oc1cc(Oc2ccccc2C#N)ncn1
inactive: THRB (gene 7068) | [1] | [2] | [3]
active: [4] 6.48 µM and 5.12 µM | [5] 17.9 µM and 8.88 µM

CCCCNC(=O)n1c(NC(=O)OC)nc2ccccc21
inactive: THRB (gene 7068) | [1] | [2] | [3] | [6]

Oc1ccccc1-c1ccccc1
inactive: [4] | [5]

Cc1ccc(-c2c(Cl)nc(C#N)n2S(=O)(=O)N(C)C)cc1
active: DIO1 (gene 1733) 43.7 µM | [4] 34 µM
inactive: [3] | [5]

CCON=C(CC)C1=C(O)CC(c2c(C)cc(C)cc2C)CC1=O (stereo not drawn)
inactive: [3]

N#Cc1nn(-c2c(Cl)cc(C(F)(F)F)cc2Cl)c(N)c1S(=O)C(F)(F)F (stereo not drawn)
inactive: [3] | [6] | [4] | [5]
active: DIO1 (gene 1733) 50.6 µM

CCc1nn(C)c(C(=O)NCc2ccc(C(C)(C)C)cc2)c1Cl
inactive: THRB (gene 7068) | [1] | [5]
active: [2] 7.74 µM | [4] 0.496 µM

C=CC1(C)OC(=O)N(c2cc(Cl)cc(Cl)c2)C1=O (stereo not drawn)
not listed: THRB (gene 7068) | [1] | [2] | [3] | [4] | [5] | [6] | DIO1 (gene 1733)
inactive: all other assays above

C#CCOS(=O)OC1CCCCC1Oc1ccc(C(C)(C)C)cc1 (stereo not drawn)
inactive: [5]
active: [4] 11.3 µM

CCNc1nc(Cl)nc(NCC)n1
not listed: THRB (gene 7068) | [1] | [2] | [3] | [4] | [5] | [6] | DIO1 (gene 1733)
inactive: all other assays above

CN(C)C(=S)SSC(=S)N(C)C
active: [9] 54.6 µM | [12] 46.7 µM | [15] 80.6 µM | [3] 12.6 µM
not listed: [1] | [4] | [5] | [6] | DIO1 (gene 1733)
inactive: all other assays above

CS/C(C)=N/OC(=O)N(C)SN(C)C(=O)O/N=C(\C)SC
active: [3] 21.7 µM | [6] 84.1 µM

Cc1cc(Cl)ccc1OCC(=O)O
inactive: [6]

COP(=S)(OC)Oc1nc(Cl)c(Cl)cc1Cl
inactive: [4] | [5]

C=CCC1=C(C)C(OC(=O)C2C(C=C(C)C)C2(C)C)CC1=O (stereo not drawn)
active: [4] 36.2 µM and 53.5 µM | [5] 26 µM and 42.3 µM

COc1nc(NC(C)C)nc(NC(C)C)n1
inactive: [4] | [5]
